Source: PubChem BioAssay (EPA / NIEHS)
Records with an inconclusive call do not appear. Active and inactive are the calls of the source. Rule for the calls, unless noted: active = hit-call score of the fitted dose curve at least 0.9, where 1 is the maximum; inactive = score below 0.9.

Legend:
[1] = biological target: Paired box protein Pax-6 (Homo sapiens) (UniProt P26367); experiment: ATG_Pax6_CIS: Attagene CIS-FACTORIAL HepG2 Assay for human Paired Box 6 (PAX6) (AID 2282956); conditions: HepG2 CIS-FACTORIAL PAX6 reporter transcription, RNA readout; actives raise or lower the signal
Paired box protein Pax-6 (Homo sapiens), sequence (P26367 whole entry, looked up): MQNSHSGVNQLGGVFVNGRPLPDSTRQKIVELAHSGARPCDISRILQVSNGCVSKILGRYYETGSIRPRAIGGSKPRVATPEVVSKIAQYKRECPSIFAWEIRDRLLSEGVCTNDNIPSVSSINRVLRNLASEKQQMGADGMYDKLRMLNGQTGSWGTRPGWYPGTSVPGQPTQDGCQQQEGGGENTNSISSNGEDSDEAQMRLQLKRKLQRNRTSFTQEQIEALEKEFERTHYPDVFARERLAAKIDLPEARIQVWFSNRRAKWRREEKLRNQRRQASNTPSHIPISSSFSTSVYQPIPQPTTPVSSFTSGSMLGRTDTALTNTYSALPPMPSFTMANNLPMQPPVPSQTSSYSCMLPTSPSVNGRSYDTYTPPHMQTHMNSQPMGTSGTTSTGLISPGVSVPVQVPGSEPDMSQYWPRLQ
Method in brief: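 Fluorescent RT-PCR products separated by capillary electrophoresis report PAX6-linked promoter mRNA in HepG2 cells 24 h post-dose. Curves fitted bidirectionally, DMSO as negative control.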

[2] = ATG_PXRE_CIS: Attagene CIS-FACTORIAL HepG2 Assay for human Pregnane X Receptor Element (PXRE) (AID 2282957); conditions: HepG2 Attagene CIS-FACTORIAL PXRE reporter, mRNA; actives raise or lower the signal
Method in brief: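 After a 24 h chemical incubation, total RNA from transfected HepG2 cells was reverse-transcribed and reporter cDNA amplified, FAM-labeled, HpaI-digested and sized by capillary electrophoresis. DMSO served as baseline for bidirectional curve fitting.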

[3] = ATG_PPRE_CIS: Attagene CIS-FACTORIAL HepG2 Assay for human Peroxisome Proliferator-activated Response Element (PPRE) (AID 2282958); conditions: HepG2 PPRE cis-element reporter, Attagene transcription factor profiling; actives raise or lower the signal
Method in brief: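 PPRE activity in HepG2: transient cis-reporter transfection, 24 h compound incubation, reporter mRNA by RT-PCR and CE fluorescence; gain/loss fitted against DMSO.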

[4] = ATG_RORE_CIS: Attagene CIS-FACTORIAL HepG2 Assay for human RAR-related Orphan Receptor Element (RORE) (AID 2282959); conditions: HepG2 Attagene cis-factorial RORE reporter, mRNA; actives raise or lower the signal
Method in brief: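 A 24-hour exposure of transfected HepG2 hepatoma cells precedes RNA isolation and reporter RT-PCR. Labeled products are digested with HpaI and resolved by capillary electrophoresis, with gain or loss of signal scored relative to DMSO.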

[5] = ATG_Sox_CIS: Attagene CIS-FACTORIAL HepG2 Assay for human SRY-box transcription factor (SOX) (AID 2282960); conditions: HepG2 Attagene cis-factorial SOX reporter, mRNA; actives raise or lower the signal
Method in brief: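 HepG2, cis reporter units, 24 h exposure. Reporter mRNA: RT-PCR → FAM labelling → HpaI → CE fluorescence. Bidirectional fit vs DMSO.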

[6] = biological target: Transcription factor Sp1 (Homo sapiens) (UniProt P08047); experiment: ATG_Sp1_CIS: Attagene CIS-FACTORIAL HepG2 Assay for human Specificity Protein 1 (Sp1) (AID 2282961); conditions: HepG2 Sp1 cis-reporter transcription, actives raise or lower the signal
Transcription factor Sp1 (Homo sapiens), sequence (P08047 whole entry, looked up, the tested form may be a part): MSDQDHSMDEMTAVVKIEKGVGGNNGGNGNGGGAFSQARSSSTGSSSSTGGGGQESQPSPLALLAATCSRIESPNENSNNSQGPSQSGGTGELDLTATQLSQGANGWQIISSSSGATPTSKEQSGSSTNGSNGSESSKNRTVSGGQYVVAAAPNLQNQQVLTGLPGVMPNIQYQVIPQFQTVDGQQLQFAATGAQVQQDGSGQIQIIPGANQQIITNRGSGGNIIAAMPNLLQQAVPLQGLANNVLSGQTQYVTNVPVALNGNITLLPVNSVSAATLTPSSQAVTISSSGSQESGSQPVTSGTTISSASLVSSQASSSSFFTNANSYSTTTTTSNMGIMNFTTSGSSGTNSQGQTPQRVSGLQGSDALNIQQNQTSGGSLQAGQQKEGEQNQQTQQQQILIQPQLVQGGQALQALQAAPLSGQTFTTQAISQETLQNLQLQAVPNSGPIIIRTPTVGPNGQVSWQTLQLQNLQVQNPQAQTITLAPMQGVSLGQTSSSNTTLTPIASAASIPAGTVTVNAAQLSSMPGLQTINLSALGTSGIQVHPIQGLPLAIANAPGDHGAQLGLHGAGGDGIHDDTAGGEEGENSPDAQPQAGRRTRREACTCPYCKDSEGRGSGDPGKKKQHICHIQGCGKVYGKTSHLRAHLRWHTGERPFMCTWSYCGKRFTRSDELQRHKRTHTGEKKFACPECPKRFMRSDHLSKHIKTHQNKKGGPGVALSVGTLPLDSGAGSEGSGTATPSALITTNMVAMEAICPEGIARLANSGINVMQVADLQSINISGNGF
Method in brief: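 Liver-derived HepG2 cells, cis-element reporter library, 24 h treatment; RNA isolated, cDNA amplified with reporter-specific primers, FAM-labeled fragments sized on capillary analyzer. DMSO baseline, bidirectional curve fit.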

[7] = ATG_SREBP_CIS: Attagene CIS-FACTORIAL HepG2 Assay for human Sterol Regulatory Element Binding (SREBP) (AID 2282962); conditions: HepG2 Attagene cis-factorial SREBP reporter, mRNA; actives raise or lower the signal
Method in brief: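 Endogenous factor activity is measured in HepG2 through multiplexed reporter units under cis-element control. Following a 24 h incubation, reporter transcripts are reverse-transcribed, PCR-amplified and sized by capillary electrophoresis; activity is fitted in both directions relative to DMSO.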

[8] = biological target: Signal transducer and activator of transcription 3 (Homo sapiens) (UniProt P40763); experiment: ATG_STAT3_CIS: Attagene CIS-FACTORIAL HepG2 Assay for human Signal Transducer and Activator of Transcription 3 (STAT3) (AID 2282963); conditions: HepG2, Attagene cis-factorial STAT3 reporter transcription; actives raise or lower the signal
Signal transducer and activator of transcription 3 (Homo sapiens), sequence (P40763 whole entry, looked up, the tested form may be a part): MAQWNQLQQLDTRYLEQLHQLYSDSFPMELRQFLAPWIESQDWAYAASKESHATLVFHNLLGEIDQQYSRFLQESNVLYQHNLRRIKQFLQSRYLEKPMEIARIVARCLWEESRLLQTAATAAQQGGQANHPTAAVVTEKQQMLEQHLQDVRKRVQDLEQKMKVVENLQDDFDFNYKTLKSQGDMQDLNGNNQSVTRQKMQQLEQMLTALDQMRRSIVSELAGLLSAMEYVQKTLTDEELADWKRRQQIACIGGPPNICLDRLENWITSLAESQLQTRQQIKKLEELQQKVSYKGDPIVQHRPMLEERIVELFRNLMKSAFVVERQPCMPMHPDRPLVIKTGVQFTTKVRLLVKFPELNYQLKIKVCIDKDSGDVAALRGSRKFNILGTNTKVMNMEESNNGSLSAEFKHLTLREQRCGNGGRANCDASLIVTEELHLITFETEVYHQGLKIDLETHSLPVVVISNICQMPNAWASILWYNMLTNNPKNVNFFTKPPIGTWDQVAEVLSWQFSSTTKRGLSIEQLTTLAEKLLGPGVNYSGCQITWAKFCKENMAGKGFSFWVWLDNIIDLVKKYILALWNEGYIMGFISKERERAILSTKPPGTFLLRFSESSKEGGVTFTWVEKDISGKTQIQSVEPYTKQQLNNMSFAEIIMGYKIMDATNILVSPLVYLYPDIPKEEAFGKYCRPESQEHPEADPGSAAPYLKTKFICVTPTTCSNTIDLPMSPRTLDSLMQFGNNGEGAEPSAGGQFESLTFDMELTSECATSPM
Method in brief: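 Fluorescence intensity of 6-FAM-labelled reporter fragments, separated by capillary electrophoresis after RT-PCR, gave the signal. Cells were HepG2 transfected with cis-element reporter units and treated 24 h; fitting was bidirectional relative to DMSO.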

[9] = ATG_TA_CIS: Attagene CIS-FACTORIAL HepG2 Assay for human TA Basal Promoter (AID 2282964); conditions: HepG2 Attagene CIS-factorial TA basal promoter reporter; actives raise or lower the signal
Method in brief: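 Transfected HepG2, 24 h compound exposure; RNA → RT-PCR → FAM primer extension → HpaI cut → CE fluorescence. Gain/loss-of-signal fitted against DMSO negative control. Background-control readout.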

[10] = ATG_TCF_b_cat_CIS: Attagene CIS-FACTORIAL HepG2 Assay for human T-Cell-Factor with beta-catenin (TCF/b-cat) (AID 2282965); conditions: HepG2 TCF/beta-catenin cis-reporter transcription, actives raise or lower the signal
Method in brief: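 HepG2, transient MRTU transfection, cis-element-driven reporters (endogenous TFs). 24 h compound exposure. Readout: reporter mRNA by RT-PCR + 6-FAM primer extension, HpaI digest, capillary electrophoresis. Gain/loss fit vs DMSO baseline.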

[11] = ATG_TAL_CIS: Attagene CIS-FACTORIAL HepG2 Assay for human TAL Basal Promoter (AID 2282966); conditions: HepG2 Attagene cis-factorial TAL promoter reporter; actives raise or lower the signal;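 note: background control endpoint measuring basal TAL promoter reporter mRNA not a specific factor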
Method in brief: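 Basal-promoter background-control endpoint from a multiplexed HepG2 reporter panel. Cells were exposed 24 h, then reporter mRNA was read by RT-PCR/CE fluorescence and fitted in both directions relative to DMSO.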

[12] = ATG_TGFb_CIS: Attagene CIS-FACTORIAL HepG2 Assay for human Transforming Growth Factor (TGF) (AID 2282967); conditions: HepG2 Attagene CIS TGFb reporter, mRNA transcription; actives raise or lower the signal
Method in brief: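 Readout: fluorescently labeled reporter cDNA fragments resolved by capillary electrophoresis after RT-PCR. Transfected HepG2 cells dosed for 24 h; endogenous TF activity at TGFB1-linked cis element; gain or loss fitted relative to DMSO.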

[13] = ATG_VDRE_CIS: Attagene CIS-FACTORIAL HepG2 Assay for human Vitamin D Receptor Element (VDRE) (AID 2282968); conditions: HepG2 VDRE cis-reporter transcription, actives raise or lower the signal
Method in brief: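 Compounds were applied for 24 h to HepG2 cells transfected with promoter-regulated reporter units. Total RNA was reverse-transcribed, and reporter amplicons were fluorescently labelled and sized by capillary electrophoresis.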

[14] = biological target: X-box-binding protein 1 (Homo sapiens) (UniProt P17861); experiment: ATG_Xbp1_CIS: Attagene CIS-FACTORIAL HepG2 Assay for human X-box Binding Protein 1 (XBP1) (AID 2282972); conditions: HepG2 XBP1 cis-element reporter, Attagene multiplex; actives raise or lower the signal
X-box-binding protein 1 (Homo sapiens), sequence (P17861 whole entry, looked up): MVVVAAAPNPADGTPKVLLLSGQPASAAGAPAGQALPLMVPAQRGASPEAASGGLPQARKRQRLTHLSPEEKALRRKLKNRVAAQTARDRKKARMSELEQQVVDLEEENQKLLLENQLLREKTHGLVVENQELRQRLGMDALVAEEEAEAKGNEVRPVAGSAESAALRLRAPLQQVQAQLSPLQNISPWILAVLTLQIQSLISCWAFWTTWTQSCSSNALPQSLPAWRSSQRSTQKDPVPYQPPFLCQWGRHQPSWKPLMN
Method in brief: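 Multiplexed cis-reporter readout in transfected HepG2 liver cells. Exposure lasted 24 hours. Activity in either direction was fitted against DMSO as negative control and baseline.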

[15] = ATG_GAL4_TRANS: Attagene TRANS-FACTORIAL HepG2 Assay for GAL4 (Internal Marker) (AID 2282976; active = hit-call score of the fitted dose curve at least 0.9, where 1 is the maximum); conditions: HepG2 Attagene TRANS GAL4 internal marker reporter
Method in brief: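 Background-control readout: GAL4-UAS reporter transcript in transiently transfected HepG2 cells after 24 h compound exposure. Measured by RT-PCR, 6-FAM primer extension, HpaI digest and capillary electrophoresis; gain-of-signal fit versus DMSO.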

[16] = biological target: Nuclear receptor subfamily 1 group I member 3 (Homo sapiens) (UniProt Q14994); experiment: ATG_CAR_TRANS: Attagene TRANS-FACTORIAL HepG2 Assay for human Constitutive Androstane Receptor (CAR) (AID 2282969; active = hit-call score of the fitted dose curve at least 0.9, where 1 is the maximum;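 note: activators raise reporter mRNA above DMSO so AC50 marks induction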); conditions: HepG2 Attagene TRANS-FACTORIAL CAR reporter
Nuclear receptor subfamily 1 group I member 3 (Homo sapiens), sequence (Q14994 whole entry, looked up, the tested form may be a part): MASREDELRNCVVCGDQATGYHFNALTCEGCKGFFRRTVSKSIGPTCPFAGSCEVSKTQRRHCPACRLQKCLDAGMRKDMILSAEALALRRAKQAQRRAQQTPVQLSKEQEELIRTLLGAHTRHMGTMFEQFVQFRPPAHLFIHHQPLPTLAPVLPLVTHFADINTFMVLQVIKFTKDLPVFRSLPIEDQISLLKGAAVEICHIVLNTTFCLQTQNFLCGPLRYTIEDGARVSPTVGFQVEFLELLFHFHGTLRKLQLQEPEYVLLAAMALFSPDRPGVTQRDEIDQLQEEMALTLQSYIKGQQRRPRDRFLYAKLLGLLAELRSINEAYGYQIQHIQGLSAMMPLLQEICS
Method in brief: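 Transiently transfected HepG2, multiplex TRANS reporters (CAR-Gal4 chimera driving GAL4-UAS reporter). 24 h dosing. Readout: reporter transcript by RT-PCR + capillary electrophoresis, fluorescence intensity; positive direction vs DMSO.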

[17] = biological target: Estrogen receptor (Homo sapiens) (UniProt P03372); experiment: ATG_ERa_TRANS: Attagene TRANS-FACTORIAL HepG2 Assay for human Estrogen Receptor alpha (ERa) (AID 2282970; active = hit-call score of the fitted dose curve at least 0.9, where 1 is the maximum); conditions: HepG2 Attagene TRANS ERa GAL4 reporter, mRNA
Estrogen receptor (Homo sapiens), sequence (P03372 whole entry, looked up, the tested form may be a part): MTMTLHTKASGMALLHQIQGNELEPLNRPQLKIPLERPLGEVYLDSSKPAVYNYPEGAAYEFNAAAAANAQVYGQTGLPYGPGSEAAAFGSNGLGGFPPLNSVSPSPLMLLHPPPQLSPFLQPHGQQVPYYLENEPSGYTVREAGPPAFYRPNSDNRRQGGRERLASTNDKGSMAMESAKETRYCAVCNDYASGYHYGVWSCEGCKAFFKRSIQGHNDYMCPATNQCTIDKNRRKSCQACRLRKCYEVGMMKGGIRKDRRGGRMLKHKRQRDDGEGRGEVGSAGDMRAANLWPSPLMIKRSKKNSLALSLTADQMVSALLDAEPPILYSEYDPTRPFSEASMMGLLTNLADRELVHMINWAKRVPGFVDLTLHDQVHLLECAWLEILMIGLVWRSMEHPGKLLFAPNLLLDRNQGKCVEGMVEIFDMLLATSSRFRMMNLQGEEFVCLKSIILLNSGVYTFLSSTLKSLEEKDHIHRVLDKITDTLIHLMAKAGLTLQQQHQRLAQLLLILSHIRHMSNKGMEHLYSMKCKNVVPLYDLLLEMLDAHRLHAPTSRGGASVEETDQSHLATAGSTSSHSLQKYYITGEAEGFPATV
Method in brief: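 Gal4-fusion ERa transactivation, measured as reporter transcript level in transiently transfected HepG2 cells. Exposure 24 h; RT-PCR plus capillary electrophoresis with fluorescence detection.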

[18] = ATG_M_19_TRANS: Attagene TRANS-FACTORIAL HepG2 Assay for M19 Transcription Factor (Internal Marker) (AID 2282974; active = hit-call score of the fitted dose curve at least 0.9, where 1 is the maximum); conditions: HepG2 Attagene TRANS-FACTORIAL M19 internal marker reporter
Method in brief: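 Transfected HepG2 (GAL4-UAS MRTUs), 24 h compound, TriZol RNA, DNase-treated RT, reporter PCR, FAM label, HpaI digest, CE fluorescence; gain vs DMSO.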

[19] = biological target: Estrogen-related receptor gamma (Homo sapiens) (UniProt P62508); experiment: ATG_ERRg_TRANS: Attagene TRANS-FACTORIAL HepG2 Assay for human Estrogen-Related Receptor gamma (ERRg) (AID 2282977; active = hit-call score of the fitted dose curve at least 0.9, where 1 is the maximum;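 note: hits increase reporter signal over DMSO so potencies reflect activators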); conditions: HepG2 Attagene TRANS reporter, ERRg transactivation
Estrogen-related receptor gamma (Homo sapiens), sequence (P62508 whole entry, looked up, the tested form may be a part): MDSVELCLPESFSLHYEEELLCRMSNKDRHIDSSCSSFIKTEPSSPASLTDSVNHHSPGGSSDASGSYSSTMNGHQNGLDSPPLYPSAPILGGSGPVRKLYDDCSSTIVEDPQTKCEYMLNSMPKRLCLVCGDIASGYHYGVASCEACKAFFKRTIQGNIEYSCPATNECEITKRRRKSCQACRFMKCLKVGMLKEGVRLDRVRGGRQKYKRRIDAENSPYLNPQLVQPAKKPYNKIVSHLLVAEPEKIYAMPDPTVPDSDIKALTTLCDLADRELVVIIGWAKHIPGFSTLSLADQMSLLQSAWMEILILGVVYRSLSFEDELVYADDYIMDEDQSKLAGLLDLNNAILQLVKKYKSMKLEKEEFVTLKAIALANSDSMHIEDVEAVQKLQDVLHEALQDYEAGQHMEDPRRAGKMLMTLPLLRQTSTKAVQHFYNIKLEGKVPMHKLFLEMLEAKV
Method in brief: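 Induction of reporter transcripts through a chimeric NR-Gal4 protein is quantified in transfected human HepG2 liver cells after 24 h chemical exposure, using RT-PCR with capillary electrophoresis detection and DMSO as baseline.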

Measured: AC50

CCC(CC)C(=O)O
inactive: [1] | [2] | [3] | [4] | [5] | [6] | [7] | [8] | [9] | [10] | [11] | [12] | [13] | [14] | [15]

CCCCCCCCCCCCCCCCCC#N
inactive: [1] | [2] | [3] | [4] | [5] | [6] | [7] | [8] | [9] | [10] | [11] | [12] | [16] | [17] | [14] | [15]

O=C1Nc2ccccc2C1(c1ccc(O)cc1)c1ccc(O)cc1
inactive: [2] | [3] | [4] | [6] | [8] | [11] | [12]
active: [1] 70.7 µM | [5] 63.9 µM | [7] 27.2 µM | [9] 61.7 µM | [10] 40.9 µM | [13] 17.8 µM | [14] 48.8 µM

CCCCCC/C=C/C=O
active: [2] 37.8 µM | [3] 15 µM
inactive: [1] | [4] | [5] | [6] | [7] | [8] | [9] | [10] | [11] | [12] | [14] | [18] | [15] | [19]

c1c[nH]cn1
active: [2] 63.8 µM
inactive: [1] | [3] | [4] | [5] | [6] | [7] | [8] | [9] | [10] | [11] | [12] | [13] | [14] | [18] | [15]

COCCCOCCCOC
inactive: [1] | [2] | [3] | [4] | [5] | [6] | [7] | [8] | [9] | [10] | [11] | [12] | [13] | [14] | [18]

Nc1ccc(-c2ccc(F)cc2)cc1
active: [2] 27.4 µM | [17] 26.9 µM
inactive: [1] | [3] | [4] | [5] | [6] | [7] | [8] | [9] | [10] | [11] | [13] | [14] | [19]

O=C(O)Cc1c(Cl)ccc(Cl)c1Cl
inactive: [1] | [2] | [3] | [4] | [5] | [6] | [7] | [8] | [9] | [10] | [11] | [12] | [14] | [18]

C=COCCCC
inactive: [1] | [2] | [3] | [4] | [5] | [6] | [7] | [8] | [9] | [10] | [11] | [12] | [13] | [14] | [18] | [15]
